Bioassay records (PubChem)
IL1B secr inh: blocks inflammasome-driven IL-1 beta release. THP-1 LPS/ATP IL-1B secretion, AlphaLISA, 16 h; active compounds read low. activity change, % at 57.5 µM. actives 4.7% (n = 360,000). AID 743279; in the data active = activity change below about -50%; inconclusive = mostly about -30% to -49%
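THP-1 cells pretreated 1 hr with compounds (up to 57.5 uM final), then stimulated with LPS (250 ng/mL final) plus ATP (1.25 mM final); secreted IL-1B measured by AlphaLISA after 16 hr, decreased signal indicating inhibition.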
HT1080-NT tox: kills 2HG-producing HT-1080-NT fibrosarcoma cells; HT-1080-NT fibrosarcoma viability, CellTiter-Glo ATP luminescence, 48 h; Potency, µM (titrated, usually from 46.1 µM), without a hit: at the highest dose activity, negative = less viability, actives largely listed as cytotoxic; actives 1.6% (n = 360,000); AID 686970;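 also: NT is the 2HG producing partner of a matched IDH1 knockdown line; potency is read from the fitted curve at half-maximal effect; 0% = DMSO-treated cells and -100% = media-only wells without cells; nearly all actives have a fitted effect of over 55% in size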
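A 48-hour cytotoxicity screen used HT-1080-NT cells plated 2 hours before compound delivery. ATP-based CellTiter-Glo luminescence measured viability, normalized to DMSO and no-cell controls.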
TDP1 cell noCPT: qHTS for Inhibitors of human tyrosyl-DNA phosphodiesterase 1 (TDP1): qHTS in cells in absence of CPT | actives 15% (n = 420,000) | DT40 Tdp1-/- hTDP1 cells, no CPT, ATP luminescence, 48 h | AID 686978, 2013 | Potency, µM (highest dose often 46.2 µM), for inactives: at the top dose activity change, negative = growth inhibition, actives largely listed as inhibitors; also: potency is read from the fitted curve at half-maximal effect; nearly all actives have a fitted effect of over 55% in size
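DT40 Tdp1-/-;hTDP1 cells, no CPT (DMSO vehicle only), 400 cells/well; compounds pin-transferred; ≥48 hr, 37 °C; CellTiter-Glo 30 min RT dark, luminescence read.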
TDP1 cell CPT: DT40-hTDP1 cell growth loss with CPT. chicken DT40 Tdp1-/-;hTDP1 cells + 20 nM CPT, ATP luminescence, 48 h. Potency, µM (top dose mostly 46.2 µM), inactives show top-dose activity change, negative = growth inhibition, actives largely listed as inhibitors. actives 12% (n = 420,000). AID 686979; also: potency is read from the fitted curve at half-maximal effect; nearly all actives have a fitted effect of over 55% in size
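Chicken DT40 Tdp1-/- cells complemented with human TDP1, 400 cells/well, exposed to compounds plus 20 nM camptothecin for at least 48 h at 37 C; viability read as ATP content by CellTiter-Glo luminescence.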
HT1080 IDH1KD tx: HT-1080 IDH1 knockdown cell toxicity (counter line) | HT-1080 IDH1 knockdown viability, ATP luminescence, 48 h | Potency, µM (titrated, usually from 46.1 µM), inactives show top-dose activity, negative = toxicity, most hits filed as cytotoxic | actives 2% (n = 360,000);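 also: potency is read from the fitted curve at half-maximal effect; 0% = DMSO wells and -100% = cell-free medium wells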
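IDH1KD HT-1080 cells, 750/well, RPMI + 5% FBS; compound pinned after 2 h settling; 48 h, 37 °C; CellTiter-Glo luminescence; % activity normalised to DMSO and no-cell wells; curves fitted, classed by r2 and efficacy.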
* hit, by the source's call; i = inactive; ? = inconclusive; . = not tested or not shown; [ ] = another dose, or the depositor's remark. An excerpt weighted towards active compounds, which were near 19% of everything screened. Unless noted, calls follow the shape of the dose curve; as a rule, active = well fitted curve in the direction sought with a large enough effect; inconclusive = small, poorly fitted or top-dose-only effect, or another doubt; inactive = no such curve, though single readings can be large; an effect the other way counts as inactive or inconclusive. Unless noted, % is scaled to controls: 0 for no effect and ±100 for the full control effect.

SMILES	IL1B secr inh	HT1080-NT tox	TDP1 cell noCPT	TDP1 cell CPT	HT1080 IDH1KD tx
Cc1ccc(C(=O)N2CCN(c3ccccc3)CC2)cc1NC(=O)c1ccco1	i	6.4%	-3.9%	0.5%	14.1%
Cc1c(C)c(C)c2[nH]c(-c3ccc4c(c3)OCO4)nc2c1C	-27.9	?	18.4µM*	?	-22.8%
COc1ccc(NC(=O)c2nnn(-c3ccc(C(C)C)cc3)c2C)c(OC)c1	.	.	?	0.5%	.
CCCCCNC(=O)C(c1ccnc2ccccc12)n1c(=O)c(-c2cc3ccccc3[nH]2)nc2ccccc21 (configuration not stated)	-12.3	-25.9%	?	?	-22.1%
CN(C)S(=O)(=O)Nc1ccc(-c2cn3ccsc3n2)cc1	.	.	-23.3%	?	.
CN1CCN(c2cccc3c2S(=O)(=O)N[C@@H](Cc2ccccc2)CO3)CC1	-9.9	-6.0%	?	?	0.6%
CC12CCC(C(=O)N3CCN(c4ccccc4)CC3)(CC1=O)C2(C)C (configuration not stated)	-3.4	11.1%	-25.9%	-20.2%	11.1%
Cc1ccc(C(=O)N2CCc3cc(CNS(=O)(=O)c4cccs4)ccc32)cc1	.	.	18.4µM*	14.6µM*	.
Cc1ccc(-n2c(C)cc3c2CCCC3=O)cc1	38.8	-2.3%	?	-26.8%	?
O=c1cc(CNc2cc(C(F)(F)F)cc(C(F)(F)F)c2)nc2sccn12	-70.8*	?	?	?	?
CC(C)(C)N1C(=O)c2ccccc2NC(=O)C1C(=O)NCCc1ccccc1 (configuration not stated)	0.0	10.6%	?	0.6%	3.5%
O=[N+]([O-])c1ccc(-c2nc(Nc3cccc(O)c3)c3ccccc3n2)cc1	-69.9*	?	4.11µM*	16.4µM*	?
O=c1[nH]c(NCc2ccco2)nnc1Cc1ccccc1Cl	-16.5	?	4.11µM*	6.51µM*	?
Cc1ccc(C(C)C)c(OCc2ccc(-c3nnco3)cc2)c1	-24.6	?	20.6µM*	16.4µM*	?
CCOC(=O)CC/C(=N\NC(N)=O)c1ccc(OC)c(Cl)c1	-0.5	20.7%	6.6%	9.0%	9.9%
O=c1c(Cl)cc(Cl)nn1-c1ccccc1	-100.0*	?	1.46µM*	2.06µM*	?
CN1CCN(CC(=O)Nc2nc(-c3c[nH]c4ccccc34)cs2)CC1	-68.2*	?	?	-14.8%	20.6µM*
COC(=O)C1=CN(c2ccc3c(c2)OCO3)C(N)=C(C#N)C1c1ccc(-c2ccccc2)cc1 (configuration not stated)	67.6	5.17µM*	6.51µM*	5.8µM*	3.26µM*
CCOC(=O)Nc1ccc2c(c1)N(C(=O)OCCN(C)C)c1ccccc1CC2	-0.9	-1.8%	?	18.4µM*	-11.7%
CC(Oc1ccc(F)cc1)C(=O)Nc1cc(S(=O)(=O)N2CCCCC2)ccc1N1CCN(C)CC1 (configuration not stated)	?	-10.1%	?	23.1µM*	-14.7%
CCc1ccc(Nc2nc(-c3cc4cccc(OC)c4oc3=O)c(CC)s2)cc1	.	.	23.1µM*	?	.
COc1ccc(CN2C(=O)c3cccnc3C2=O)cc1S(=O)(=O)N(C)c1ccc(C)cc1	-0.3	20.2%	11.3%	-13.6%	2.5%
COc1ccc(C(=O)NC2CCCN(Cc3ccccc3F)C2)c(OC)c1OC (configuration not stated)	10.6	-4.6%	5.17µM*	?	-5.9%
CCOc1ccc(C(=O)NCc2nnnn2-c2ccc(C)c(C)c2)cc1OCC	.	.	-23.4%	-24.1%	.
COc1ccc(CNc2cccnc2Cl)cc1	-10.8	0.9%	-35.2%	2.1%	6.3%
CN(C)C(=O)c1cccc(-c2cnc3c(NC=O)cc(-c4cc(F)c(F)c(F)c4)cn23)c1	-1.8	-1.1%	?	?	6.2%
COc1ccc(NC(=O)c2cc(C)cc(C)c2)cc1S(=O)(=O)N1CCCCC1	-25.0	1.0%[9.24 µM]	-19.8%	-18.1%	-4.7%
COc1ccc(CN2CCN(S(=O)(=O)c3ccc(NC(C)=O)cc3)CC2)cc1OC	?	2.1%	?	?	-5.3%
CC(C)NCCCOc1ccc(Cl)cc1Br	-13.0	?	?	18.4µM*	?
